Compound activity as filed in PubChem.
Hits are enriched below; roughly 19% of the tested compounds scored in any of these assays.
Giardia killer = Small Molecules that selectively kill Giardia lamblia: qHTS; Giardia lamblia trophozoite viability; activity change, % at 7.66 µM, hits read low; hit rate 0.15% among 340,000; AID 540267, 2011; in the data active means activity change below about -80%; inconclusive means between about -30% and that limit;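 further: parasites exposed to compound for two days anaerobically before the ATP read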
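Giardia lamblia trophozoites (100 cells/well) were incubated with compounds for 48 h at 37 deg C under anaerobic conditions. Viability was read as ATP content by one-step luminescence after 15-30 min at room temperature.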
DT40 TDP1 CPT = qHTS for Inhibitors of human tyrosyl-DNA phosphodiesterase 1 (TDP1): qHTS in cells in presence of CPT | hit rate 12% among 420,000 | chicken DT40 Tdp1-/-;hTDP1 cells + 20 nM CPT, ATP luminescence, 48 h | Potency, µM (highest dose often 46.2 µM), usual class: inhibitors; further: nearly all actives have a fitted effect of over 55% in size
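Chicken DT40 Tdp1-/- cells stably complemented with human TDP1 were seeded at 400 cells/well in medium containing 20 nM camptothecin, exposed to pin-transferred compounds, and grown at 37 °C for at least 48 hr. Viability was read as ATP luminescence.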
ELG1 repair inh = qHTS screen for small molecules that inhibit ELG1-dependent DNA repair in human embryonic kidney (HEK293T) cells expressing luciferase-tagged ELG1; hit rate 2.3% among 330,000; HEK293T ELG1-luciferase reporter, luminescence, 16 h; DNA damage induced by 5-fluorouridine; Potency, µM (doses to about 46.1 µM), actives largely listed as inhibitors; further: nearly all actives have a fitted effect of over 55% in size
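Cells (2,000 per well) received 5-fluorouridine plus test compound or DMSO and were incubated 16 hr at 37 °C, 5% CO2. Luciferase activity was read by luminescence 30 min after ONE-Glo addition; signal suppression marked inhibition of damage-induced ELG1 function.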
IL-1B inflam inh = qHTS for Inhibitors of Inflammasome Signaling: IL-1-beta AlphaLISA Primary Screen | THP-1 LPS/ATP IL-1B secretion, AlphaLISA, 16 h; stronger effect = lower value | activity change, % at 57.5 µM | hit rate 4.7% among 360,000 | AID 743279, 2014; in the data active means activity change below about -50%; inconclusive means mostly about -30% to -49%
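THP-1 cells pretreated 1 hr with compounds (up to 57.5 uM final), then stimulated with LPS (250 ng/mL final) plus ATP (1.25 mM final); secreted IL-1B measured by AlphaLISA after 16 hr, decreased signal indicating inhibition.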
TDP1 block = qHTS Assay for Inhibitors of Tyrosyl-DNA Phosphodiesterase (TDP1). AID 485290, 2010. recombinant TDP1, AlphaScreen DNA substrate cleavage. Potency, µM (top dose mostly 130 µM), hits mostly inhibitors. hit rate 0.28% among 350,000. Tyrosyl-DNA phosphodiesterase 1 (Homo sapiens), Q9NUW8; further: nearly all actives have a fitted effect of over 40% in size
Target sequence (Q9NUW8 whole entry, looked up): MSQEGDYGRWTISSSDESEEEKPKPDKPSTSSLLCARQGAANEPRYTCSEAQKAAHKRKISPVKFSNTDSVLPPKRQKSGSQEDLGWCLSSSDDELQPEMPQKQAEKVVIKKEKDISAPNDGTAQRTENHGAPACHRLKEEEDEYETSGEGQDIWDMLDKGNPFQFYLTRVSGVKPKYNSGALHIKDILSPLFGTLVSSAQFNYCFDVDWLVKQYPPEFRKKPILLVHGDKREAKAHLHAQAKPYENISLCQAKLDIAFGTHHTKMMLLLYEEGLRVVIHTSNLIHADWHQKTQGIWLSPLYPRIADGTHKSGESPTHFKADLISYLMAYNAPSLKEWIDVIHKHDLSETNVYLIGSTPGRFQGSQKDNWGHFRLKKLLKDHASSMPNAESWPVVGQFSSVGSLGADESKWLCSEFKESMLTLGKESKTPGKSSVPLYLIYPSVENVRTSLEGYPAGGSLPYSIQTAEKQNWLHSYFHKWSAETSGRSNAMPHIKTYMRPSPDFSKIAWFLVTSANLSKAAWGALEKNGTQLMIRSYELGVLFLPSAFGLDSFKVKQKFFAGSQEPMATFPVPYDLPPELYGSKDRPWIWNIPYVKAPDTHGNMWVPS
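Signal: AlphaScreen proximity between streptavidin donor and anti-FITC acceptor beads on intact substrate. Reaction: Tdp1 1 nM, substrate 15 nM final, 5 min RT after 15 min compound preincubation.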
DT40 TDP1 no CPT = qHTS for Inhibitors of human tyrosyl-DNA phosphodiesterase 1 (TDP1): qHTS in cells in absence of CPT; DT40 Tdp1-/- hTDP1 cells, no CPT, ATP luminescence, 48 h; Potency, µM (titrated, usually from 46.2 µM), hits mostly inhibitors; hit rate 15% among 420,000; further: nearly all actives have a fitted effect of over 55% in size
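Readout: luminescence from CellTiter-Glo after 30 min in the dark at RT. Cells: DT40 Tdp1-/- with stable hTDP1, 400/well. Exposure: compounds alone, ≥48 hr, 37 °C.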
Hits are given with their value; i = inactive; ? = inconclusive; nt = no result shown; [ ] = another dose, or the depositor's remark. Unless noted, the call rests on the fitted dose curve; in most records, active means well fitted curve in the direction sought with a large enough effect; inconclusive means small, poorly fitted or top-dose-only effect, or another doubt; inactive means no such curve, though single readings can be large; an effect the other way counts as inactive or inconclusive.

SMILES	Giardia killer	DT40 TDP1 CPT	ELG1 repair inh	IL-1B inflam inh	TDP1 block	DT40 TDP1 no CPT
COc1ccccc1-c1ccc2ncnc(NCc3cccnc3)c2c1	nt	8.2µM	nt	nt	i	6.5µM
Cc1nc2cnc(N3CCOCC3)nc2n(Cc2ccc(F)cc2)c1=O	nt	i	nt	nt	nt	i
COc1cccc(CNC(=O)CCS(=O)(=O)c2cc3c4c(c2)CCN4C(=O)CC3)c1	nt	i	nt	nt	i	i
CCOC(=O)c1c(NC(=O)CCS(=O)(=O)c2ccccc2)sc2c1CCN(C(C)C)C2	i	4.1µM	i	-80	i	4.1µM
C=CC1=C2C=C(C3CC3)N(CCCN(CC)CC)C=C2C(=O)C(C)(OC(=O)c2ccco2)C1=O (configuration not stated)	?	i	nt	i	i[12.3 µM]	i
CCOc1ccc(NC(=O)CN(C)C(=O)c2cc(-c3ccncc3)nc3ccccc23)cc1OCC	i	?	?	i	i[0.505 µM]	16µM
COc1cc(NC(=S)NCCC(c2ccccc2)c2ccccc2)c(OC)cc1Cl	i	9.2µM	i	i	i	18µM
CCOc1ccc2nc(NC(=O)c3cccc(-c4cc5ccccc5oc4=O)c3)sc2c1	i	?	i	i	i	23µM
CCOC(=O)c1c(S(=O)(=O)N2CCCC(C(=O)N3CCN(c4ccc(F)cc4)CC3)C2)c(C)n(C)c1C (configuration not stated)	nt	23.1µM	nt	nt	i	?
Cc1cccc(C(=O)Nc2sc(C(=O)N3CCCC3)c(C)c2C#N)c1	i	?	i	i	i	?
CCc1c(C)nc2c(-c3ccccc3)c(C)[nH]n2c1=O	i	i	i	i	i	i
O=C(O)/C=C/C(=O)Nc1nc(-c2ccc3ccccc3c2)cs1	i	i	nt	i	nt	i
COc1cccc(C(=O)Nc2ccc(-n3nncc3-c3ccc(Br)cc3)cc2)c1OC	nt	i	nt	nt	i	i
Cc1c(C(=O)N/N=C/c2cccnc2)sc(N)c1C#N	i	i	?	-63	nt	i
COc1ccccc1NC(=O)Nc1nc(CC(=O)NCc2cccnc2)cs1	i	?	i	i	i	i
Cc1ccc(NC(=O)C(Cc2ccccc2)NC(=O)OCc2ccccc2)cc1C (configuration not stated)	i	?	i	i	i	23µM
COc1cc(CN2CCC(C(=O)NC(c3ccc(F)cc3)c3ncccc3C)CC2)cc(OC)c1 (configuration not stated)	nt	23µM	nt	i	nt	?
CCOC(=O)c1[nH]c(C)c(C(=O)Nc2ccc(Cl)cc2)c1C	i	i	?	i	i	i
O=C(CCC1CCCN(C(=O)c2ccoc2)C1)NCc1ccccc1F (configuration not stated)	i	?	i	i	i	i
COCCCNC(=S)Nc1cccc2ncccc12	i	?	i	i	i	?
Cc1cccc(C)c1OCC(O)CN1CCC(CN2C(=O)c3cccc4cccc(c34)C2=O)CC1 (configuration not stated)	i	12µM	23µM	i	i	8.2µM
CCCn1cc(S(=O)(=O)c2ccc(C)cc2)c(=O)c2cc(F)c(N3CCCC3)cc21	nt	?	nt	nt	i	i
O=C(NCc1ccccc1)C1CCN(S(=O)(=O)c2ccc(Cl)cc2)CC1	i	i	i	i	i	i
Cc1ccc(-c2nc3c(c(SCC(=O)N4CCCCC4)n2)Cc2cc(C)ccc2O3)cc1	nt	i	nt	nt	i	?
CC(C)NCC(=O)Nc1c2c(nc3ccccc13)CCC2	i	i	i	i	i	i
SMILES	Giardia killer	DT40 TDP1 CPT	ELG1 repair inh	IL-1B inflam inh	TDP1 block	DT40 TDP1 no CPT
CCCCC/C=C\C/C=C\CCCCCCCC(=O)NCCc1ccc(O)c(O)c1	nt	nt	nt	nt	i	nt
CCc1ccc(C(=O)CSc2nc3cc(S(=O)(=O)N4CCOCC4)ccc3n2CC)cc1	i	?	i	i	i	?
CCOc1ccc(Cl)cc1-c1cc(C(=O)Nc2cc(OC)c(OC)c(OC)c2)[nH]n1	nt	20.6µM	nt	i	nt	16.4µM
CC(C)(C)c1ccc(CC(=O)N2CCC2(C)C(=O)Nc2cnc3ccccc3c2)cc1 (configuration not stated)	nt	21µM	nt	i	nt	12µM
COc1ccc(-c2nnc3n2C(C)(C)Cc2cc(OC)c(OC)cc2-3)cc1	nt	nt	i	nt	i	nt
COc1ccc(OCC(=O)Nc2ccc(OC)c(S(=O)(=O)N3CCCCC3)c2)cc1	i	14.6µM	?	i	i	11.6µM
C[C@H](CO)N1C[C@H](C)[C@@H](CN(C)C(=O)Nc2ccc(C(F)(F)F)cc2)Oc2ccc(NS(=O)(=O)c3ccc(F)cc3)cc2C1=O	i	?	i	i	i	23µM
COc1ccc(OC)c(C2=Nn3c(nnc3-c3cccc(OC)c3OC)SC2)c1	nt	nt	nt	nt	i	nt
C=CC[C@@H](CC(=O)N(CCO)Cc1ccccc1)C(=O)N[C@@H](COC(=O)[C@@H](CC=C)Cc1ccc(F)cc1)Cc1ccccc1	i	20.6µM	?	-68.2	i	20.6µM
COC(=O)C1=C(C)Nc2ncnn2C1c1ccc(OC(=O)c2ccccc2)cc1 (configuration not stated)	i	8.2µM	?	i	i	?
COc1ccc(NC(=O)CN2C(=O)CC(c3ccc(C)c(C)c3)=Nc3ccccc32)cc1OC	nt	?	nt	nt	i	?
Cc1c(NC(=O)C(C)OC(=O)c2cccnc2Cl)c(=O)n(-c2ccccc2)n1C (configuration not stated)	i	i	i	i	i	i
Fc1cc2[nH]cnc2cc1Cl	?	i	i	i	i	1.8µM
COCCCNC(=S)Nc1cc2oc3ccccc3c2cc1OC	i	8.2µM	i	i	i	6.51µM
CCCCNc1c(CCc2ccccc2)nc2nc(C)cc(C)n12	nt	18µM	nt	i	nt	?
N#CCc1ccnc2ccccc12	i	?	nt	i	nt	i
CCOc1ccccc1N(C)C(=O)c1sc2nc3n(c(=O)c2c1C)CCCC3	nt	?	nt	nt	i	?
CNC(=S)N(CCc1ccccc1)Cc1cc2cc(OC)c(OC)cc2[nH]c1=O	i	i	?	i	i	?
Oc1cccc(O)c1O	nt	5.96µM	nt	nt	?	?
Cc1ccc2c(CN(C)Cc3ccccc3)cc(=O)oc2c1C	i	i	?	i	nt	15µM
O=C(Nc1cccc(F)c1)c1ccc(-n2cncn2)c2ccoc12	nt	i	nt	i	nt	i
Cc1ccc(NC2=C(Cl)C(=O)OC2OC(=O)c2ccco2)cc1 (configuration not stated)	i	?	i	i	i	16.4µM
Cc1ccc(NC(=O)c2c3c(nc4ccccc24)C(=O)N(C2CCCCC2)C3)cc1F	nt	8.2µM	nt	nt	i	12µM
O=C(CNC(c1ccccc1)c1ccccc1)Nc1c(F)cccc1F	i	?	i	i	i	16µM
Cc1cc(C)nc(NCCCc2ccccc2)n1	i	i	i	i	i	i
NNC(=O)CNC(c1ccccc1)c1cc(Br)ccc1N (configuration not stated)	i	i	i	-72	i	i
COc1cc(/C=N/NC(=O)CCn2c3ccccc3c3ccccc32)cc(OC)c1OC	i	?	18µM	i	i	i
